The record followed here is PubChem BioAssay (EPA / NIEHS).

Inconclusive results are not listed. Activity calls are given as the source filed them. Rule for the calls, unless noted: active = hit-call score of the fitted dose curve at least 0.9, where 1 is the maximum; inactive = score below 0.9.

Read-out in experiment [1]: Macrophage colony-stimulating factor (MCSF), CSF1 (gene 1435)
Description: BSK_LPS_MCSF: BioMAP Diversity Plus: LPS Assay for Macrophage colony-stimulating factor (MCSF) Biomarker Activity (AID 2283083). To be noted: primary human HUVEC with PBMC; actives raise or lower the signal. An outline of the steps: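 HUVEC + PBMC co-culture (human primary), 24 h post-dose; M-CSF by ELISA; gain/loss of signal fitted bidirectionally vs DMSO baseline.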

Read-out in experiment [2]: Tissue Factor, F3 (gene 2152)
Nature of the experiment: BSK_LPS_TissueFactor: BioMAP Diversity Plus: LPS Assay for Tissue Factor Biomarker Activity (AID 2283084). To be noted: primary human HUVEC with PBMC; actives raise or lower the signal. An outline of the steps: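 HUVEC/PBMC co-culture, LPS-activated; CD142 ELISA read 24 h post-dose; bidirectional curve fit vs DMSO negative control.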

Read-out in experiment [3]: Tumor necrosis factor (Homo sapiens) (UniProt P01375)
Description: BSK_LPS_TNFa: BioMAP Diversity Plus: LPS Assay for Tumour Necrosis Factor alpha (TNFa) Biomarker Activity (AID 2283085).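 For AC50: TNFa protein level quantified by ELISA in the co-culture.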 To be noted: primary human HUVEC with PBMC; actives raise or lower the signal. In a few lines:
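TNFa was quantified by ELISA in LPS-activated co-cultures of human endothelial cells and PBMC, 24 h post-dosing. Both increases and decreases versus DMSO were fitted.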

Read-out in experiment [4]: Vascular cell adhesion molecule 1 (VCAM1), VCAM1 (gene 7412)
Nature of the experiment: BSK_LPS_VCAM1: BioMAP Diversity Plus: LPS Assay for Vascular cell adhesion molecule 1 (VCAM1) Biomarker Activity (AID 2283086). To be noted: primary human HUVEC with PBMC; actives raise or lower the signal. An outline of the steps:
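VCAM-1 quantified by ELISA in an LPS-activated co-culture of human endothelial cells and peripheral blood mononuclear cells, read 24 h post-treatment. Fitted in both directions versus DMSO; parallel SRB staining flags overt cytotoxicity.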

Read-out in a further experiment: CD38, CD38 (gene 952)
Description: BSK_SAg_CD38: BioMAP Diversity Plus: SAg Assay for CD38 Biomarker Activity (AID 2283087). To be noted: primary human HUVEC with PBMC; actives raise or lower the signal. An outline of the steps:
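CD38 quantified by ELISA (fluorescence) in a superantigen-activated endothelial cell–PBMC co-culture at 24 h post-dose. Activity fitted in both directions relative to DMSO; parallel SRB and Alamar Blue cytotoxicity read-outs.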

Read-out in a further experiment: CD40, CD40 (gene 958)
Nature of the experiment: BSK_SAg_CD40: BioMAP Diversity Plus: SAg Assay for CD40 Biomarker Activity (AID 2283088). To be noted: primary human HUVEC with PBMC; actives raise or lower the signal. An outline of the steps: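 HUVEC/PBMC co-culture, 24 h post-dose; CD40 by ELISA, fluorescence intensity; bidirectional fit vs DMSO negative control.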

Read-out in a further experiment: CD69, CD69 (gene 969)
Description: BSK_SAg_CD69: BioMAP Diversity Plus: SAg Assay for CD69 Biomarker Activity (AID 2283089).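 For AC50: cell surface CD69 protein quantified by ELISA with fluorescence detection.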 To be noted: primary human HUVEC with PBMC; actives raise or lower the signal. An outline of the steps: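 Endothelial/PBMC co-culture; chemical added; 24 h incubation; CD69 ELISA with fluorescence detection; bidirectional fit vs DMSO.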

Read-out in experiment [5]: Monocyte Chemoattractant Protein-1 (MCP1), CCL2 (gene 6347)
Nature of the experiment: BSK_SAg_MCP1: BioMAP Diversity Plus: SAg Assay for Monocyte Chemoattractant Protein-1 (MCP1) Biomarker Activity (AID 2283090). To be noted: primary human HUVEC with PBMC; actives raise or lower the signal. In a few lines:
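Values derive from bidirectional fitting of ELISA-measured MCP1 against DMSO controls. Readings were taken 24 h after dosing human vascular endothelial cells co-cultured with peripheral blood mononuclear cells under superantigen stimulation.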

Read-out in experiment [6]: E-selectin (Homo sapiens) (UniProt P16581)
Description: BSK_SAg_Eselectin: BioMAP Diversity Plus: SAg Assay for Eselectin Biomarker Activity (AID 2283091). To be noted: primary human HUVEC with PBMC; actives raise or lower the signal. An outline of the steps: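 E-selectin ELISA readout at 24 h post-dosing in human umbilical vein endothelial cell/PBMC co-culture; gain or loss of signal fitted relative to DMSO baseline.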

Read-out in experiment [7]: Monokine induced gamma interferon (MIG), CXCL9 (gene 4283)
Description: BSK_SAg_MIG: BioMAP Diversity Plus: SAg Assay for Monokine induced gamma interferon (MIG) Biomarker Activity (AID 2283092). To be noted: primary human HUVEC with PBMC; actives raise or lower the signal. An outline of the steps: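 Measures CXCL9 protein by ELISA in a human vascular primary-cell co-culture (umbilical vein endothelium with PBMC) 24 h after chemical addition. Activity is scored up or down from the DMSO control.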

Experiment [8] is described as follows: BSK_SAg_PBMCCytotoxicity: PBMC Cytotoxicity Assessment in the BioMAP Diversity Plus: SAg Assay (AID 2283093).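 For AC50: PBMC superantigen activated with SEB plus TSST-1 one hour after compound addition.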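 Note: fitted both ways against DMSO so a hit may be loss or gain of signal.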 To be noted: primary human HUVEC with PBMC. In a few lines:
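PBMC viability by Alamar Blue reduction, fluorescence read at 546/580 nm after 6 h dye exposure. Cells were dosed 1 h before SEB plus TSST-1 activation (20 ng/mL final each), then held 90 h; endothelial/PBMC human co-culture.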

Read-out in experiment [9]: Interleukin-8 (IL8), CXCL8 (gene 3576)
Nature of the experiment: BSK_SAg_IL8: BioMAP Diversity Plus: SAg Assay for Interleukin-8 (IL8) Biomarker Activity (AID 2283094). To be noted: primary human HUVEC with PBMC; actives raise or lower the signal. In a few lines:
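ELISA readout of IL-8 from a superantigen-activated endothelial/PBMC primary human co-culture, taken 24 h post-dosing and fitted in both directions against DMSO; parallel SRB total-protein staining flags overt cytotoxicity.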

Experiment [10] is described as follows: BSK_SAg_Proliferation: Cell Proliferation Assessment in the BioMAP Diversity Plus: SAg Assay (AID 2283095).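 Note: relative cell number as total protein by SRB absorbance in sub-confluent culture.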 To be noted: primary human HUVEC with PBMC. In a few lines:
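Relative cell number in the endothelial cell/PBMC co-culture was quantified at 96 h by SRB staining (0.1% SRB, 10% TCA fixation, read at 560 nm). Curves were fitted in both directions relative to DMSO baseline.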

Experiment [11] is described as follows: BSK_SAg_SRB: Viability Assessment in the BioMAP Diversity Plus: SAg Assay (AID 2283096).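 Note: cells read one day after compound addition; hits may be either gain or loss of signal compared with DMSO.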 To be noted: primary human HUVEC with PBMC. An outline of the steps:
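Compounds were added to a human vascular co-culture of umbilical vein endothelium and PBMC. After 24 h, parallel cultures were fixed with 10% TCA, stained with 0.1% sulforhodamine B and read at 560 nm. Gain or loss of signal was fitted relative to DMSO.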

Experiment [12] addresses human CYP19A1, CYP19A1 (gene 1588) (UniProt P11511). Description: NVS_ADME_hCYP19A1: NovaScreen (NVS) CYP450-related Enzyme Activity (ADME) Assay for human CYP19A1 (AID 2283098; active = hit-call score of the fitted dose curve at least 0.9, where 1 is the maximum). An outline of the steps:
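Fluorescence intensity read-out; activity taken as signal loss relative to acetonitrile vehicle. Extracted enzyme, specific substrate, no cells, 0.5 h exposure. Duplicate single-point screen at 10 uM, then concentration–response follow-up for actives.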

Chain of E-selectin (Homo sapiens) (P16581 whole entry, looked up): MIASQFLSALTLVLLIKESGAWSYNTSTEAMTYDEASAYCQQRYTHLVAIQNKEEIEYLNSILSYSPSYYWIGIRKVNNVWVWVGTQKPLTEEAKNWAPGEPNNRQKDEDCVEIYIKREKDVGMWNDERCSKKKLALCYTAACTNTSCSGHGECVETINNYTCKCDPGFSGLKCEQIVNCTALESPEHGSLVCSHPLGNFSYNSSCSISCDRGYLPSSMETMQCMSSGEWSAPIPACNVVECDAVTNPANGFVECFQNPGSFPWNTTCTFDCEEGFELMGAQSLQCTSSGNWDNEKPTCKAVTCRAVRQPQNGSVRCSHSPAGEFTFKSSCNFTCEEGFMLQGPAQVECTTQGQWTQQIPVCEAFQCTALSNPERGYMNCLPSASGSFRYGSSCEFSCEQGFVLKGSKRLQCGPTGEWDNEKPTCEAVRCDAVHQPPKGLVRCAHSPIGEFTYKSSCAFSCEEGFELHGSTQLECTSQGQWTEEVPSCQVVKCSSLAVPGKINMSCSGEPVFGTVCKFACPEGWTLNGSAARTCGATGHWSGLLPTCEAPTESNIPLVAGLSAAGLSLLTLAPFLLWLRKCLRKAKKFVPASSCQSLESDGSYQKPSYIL
Chain of Tumor necrosis factor (Homo sapiens) (P01375 whole entry, looked up): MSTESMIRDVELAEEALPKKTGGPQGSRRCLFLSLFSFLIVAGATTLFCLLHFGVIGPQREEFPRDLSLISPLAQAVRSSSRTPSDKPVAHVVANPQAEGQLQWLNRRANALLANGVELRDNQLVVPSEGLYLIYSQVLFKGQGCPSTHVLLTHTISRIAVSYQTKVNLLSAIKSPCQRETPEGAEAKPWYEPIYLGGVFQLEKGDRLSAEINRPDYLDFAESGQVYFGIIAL
Chain of human CYP19A1, CYP19A1 (gene 1588) (P11511 whole entry, looked up): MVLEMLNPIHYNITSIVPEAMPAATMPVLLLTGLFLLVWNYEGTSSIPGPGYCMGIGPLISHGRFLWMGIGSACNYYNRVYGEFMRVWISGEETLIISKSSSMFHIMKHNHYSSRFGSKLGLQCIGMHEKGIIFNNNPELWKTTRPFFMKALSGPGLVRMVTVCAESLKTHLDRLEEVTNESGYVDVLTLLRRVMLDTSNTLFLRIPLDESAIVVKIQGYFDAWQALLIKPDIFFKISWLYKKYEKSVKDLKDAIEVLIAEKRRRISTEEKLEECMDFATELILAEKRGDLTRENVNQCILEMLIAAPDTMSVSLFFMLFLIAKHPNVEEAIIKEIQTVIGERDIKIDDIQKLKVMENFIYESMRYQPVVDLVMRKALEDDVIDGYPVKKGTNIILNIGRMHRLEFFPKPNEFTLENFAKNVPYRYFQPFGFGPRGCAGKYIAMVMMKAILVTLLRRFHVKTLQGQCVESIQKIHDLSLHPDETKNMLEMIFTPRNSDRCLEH

For the molecule `COS(C)(=O)=O`, the outcome in experiment [1] is “inactive”; in [2], “inactive”; in experiment [3] it was “inactive”; in experiment [4], “inactive”; with CD38, CD38 (gene 952), “inactive”; in the experiment with CD40, CD40 (gene 958) it was “inactive”. Also, the outcome in the experiment with CD69, CD69 (gene 969) is “inactive”; in [5], “inactive”; in experiment [6], “inactive”; in [7], “inactive”; in experiment [8], “inactive”; in experiment [9], “inactive”. Further, the outcome in experiment [10] and in experiment [11] was inactive.
On to `COc1cc2c(c(OC)c1OC)-c1ccc(OC)c(=O)cc1[C@@H](NC(C)=O)CC2`, for which the AC50 in experiment [1] was 493 nM (active); in experiment [3], 2.39 µM (active); in [4], 431 nM (active); with CD38, CD38 (gene 952), 148 nM (active); in the experiment with CD40, CD40 (gene 958), 218 nM (active); with CD69, CD69 (gene 969), 505 nM (active). Further, the figures for the AC50 in experiment [10] and in experiment [11] were 340 nM (active) and 0.204 µM (active), respectively. Moreover, the result in experiment [2], in experiment [5], in experiment [6], in [7], in [8] and in [9] was inactive.
Regarding `CCCCN1C(=O)[C@@H]([C@H](O)C2CCCCC2)NC(=O)C12CCN(Cc1ccc(Oc3ccc(C(=O)O)cc3)cc1)CC2`, the outcome in [1] was “inactive”; in [2], “inactive”; in experiment [3] it was “inactive”; in experiment [4] it was “inactive”; in the experiment with CD38, CD38 (gene 952), “inactive”; with CD40, CD40 (gene 958), “inactive”. Further, the outcome with CD69, CD69 (gene 969) is “inactive”; in experiment [5] it was “inactive”; in [6], “inactive”; in experiment [7], “inactive”; in [8] it was “inactive”; in experiment [9], “inactive”. In addition, the outcome in experiment [10] and in experiment [11] was inactive.
For `CCOc1ccc2[nH]cc(C(=O)NCc3ccccc3)c(=O)c2n1`, the outcome was “inactive” in experiment [1]; “inactive” in experiment [2]; “inactive” in experiment [3]; “inactive” in [4]; “inactive” in the experiment with CD38, CD38 (gene 952); “inactive” in the experiment with CD40, CD40 (gene 958). Further, the outcome with CD69, CD69 (gene 969) was “inactive”; in experiment [5] it was “inactive”; in experiment [6], “inactive”; in experiment [7], “inactive”; in experiment [8], “inactive”; in experiment [9], “inactive”. Also, the outcome in [10] and in experiment [11] was inactive.
Regarding `Nc1ccn([C@@H]2O[C@H](CO)[C@@H](O)[C@@H]2O)c(=O)n1`, the outcome in experiment [1] was “inactive”; in experiment [2], “inactive”; in [3], “inactive”; in experiment [4] it was “inactive”; in the experiment with CD38, CD38 (gene 952) it was “inactive”; with CD40, CD40 (gene 958), “inactive”. Also, the outcome with CD69, CD69 (gene 969) is “inactive”; in [5], “inactive”; in [7] it was “inactive”; in experiment [9] it was “inactive”. The AC50 is 8.71 µM (active) in experiment [6], 12 µM (active) in experiment [8] and 20 µM (active) in experiment [11].
Regarding `Cn1cc[nH]c1=S`, the outcome in experiment [1] is “inactive”; in experiment [2], “inactive”; in experiment [3] it was “inactive”; in [4], “inactive”; with CD38, CD38 (gene 952) it was “inactive”; with CD40, CD40 (gene 958), “inactive”. For the same molecule, the outcome in the experiment with CD69, CD69 (gene 969) was “inactive”; in experiment [5] it was “inactive”; in experiment [6] it was “inactive”; in experiment [7] it was “inactive”; in [8] it was “inactive”; in experiment [9], “inactive”. Moreover, the result in experiment [11] was inactive.
Take `CCc1cccc(CC)c1N`: the outcome in experiment [1] was “inactive”; in experiment [2], “inactive”; in [3], “inactive”; in experiment [4], “inactive”; in the experiment with CD38, CD38 (gene 952), “inactive”; with CD40, CD40 (gene 958) it was “inactive”. Besides, the outcome with CD69, CD69 (gene 969) is “inactive”; in experiment [5], “inactive”; in experiment [6], “inactive”; in experiment [7] it was “inactive”; in experiment [8] it was “inactive”; in experiment [9], “inactive”. Besides, the outcome in [11] was inactive.
Take `CCCC(CCC)C(=O)O`: the outcome is “inactive” in experiment [1]; “inactive” in experiment [2]; “inactive” in [3]; “inactive” in experiment [4]; “inactive” in the experiment with CD38, CD38 (gene 952); “inactive” in the experiment with CD40, CD40 (gene 958). For the same molecule, the outcome with CD69, CD69 (gene 969) is “inactive”; in experiment [5], “inactive”; in [6] it was “inactive”; in experiment [7], “inactive”; in experiment [8], “inactive”; in experiment [9], “inactive”. Moreover, the outcome in [10], in [11] and in experiment [12] was inactive.
Take `CCCCCCOC(=O)CC(CC(=O)OCCCCCC)(OC(=O)CCC)C(=O)OCCCCCC`: the outcome in experiment [1] is “inactive”; in [2], “inactive”; in experiment [3], “inactive”; in experiment [4], “inactive”; in the experiment with CD38, CD38 (gene 952), “inactive”; with CD40, CD40 (gene 958) it was “inactive”. For the same molecule, the outcome in the experiment with CD69, CD69 (gene 969) is “inactive”; in experiment [5] it was “inactive”; in experiment [6], “inactive”; in experiment [7], “inactive”; in experiment [9], “inactive”; in experiment [11] it was “inactive”. Moreover, the AC50 in [8] was 4.11 µM (active).

A word on the AC50: it is the midpoint of the concentration-response curve, whichever way the signal moves.
